Test [1] in a line: resazurin metabolic signal in HepG2 cells – cell-based, resazurin fluorescence, 24 h, PK04 Diversity Set, profiling panel (AID 1172). Particulars: HepG2 viability, higher = more signal. In general terms: Alamar Blue is a resazurin reagent that responds to reducing activity.
The nature of test [2]: budding yeast growth changes without added modifier – OD600, strain BY4716, 24 h, basal condition, primary screen (AID 1173). The note with it: S. cerevisiae BY4716 growth, OD600, 24 h; higher = more signal, called active from +8 up or from −8 down.
Test [3] can be described thus: viability profiling in MM1S myeloma cells – cell-based, resazurin fluorescence, basal, 24 h, PK04 Diversity Set, profiling panel (AID 1174).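 Further: MM1S multiple myeloma cell line.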 Particulars: higher = more signal, called active from +8 up or from −8 down.
In test [4] the target is Dihydroorotate dehydrogenase (quinone), mitochondrial (Plasmodium falciparum (isolate 3D7)) (UniProt Q08210). Put plainly: inhibition of P. falciparum DHODH – biochemical, C-terminal His tag, absorbance 600 nm, primary screen (AID 1175).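 Further: recombinant parasite enzyme with a five histidine tag at its C terminus.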 The note with it: PfDHODH enzyme, DCIP absorbance 600 nm; higher = more signal, called active from +8 up or from −8 down.
Test [5] can be described thus: inhibition of PAO1 biofilm formation – strain PAO1, LB-PBS medium, absorbance 600 nm, primary screen (AID 1176). Particulars: P. aeruginosa PAO1 growth/biofilm, A600, 12 h; higher = more signal.
Test [6] in a line: growth modulation of vineyard yeast isolate – strain RM11-1a, OD600, basal, 24 h, primary screen (AID 1177).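 Further: cultures grown under basal conditions with no added stressor.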 The note with it: S. cerevisiae RM11-1a growth, OD600, 24 h; higher = more signal, called active from +8 up or from −8 down.
Test [7] is described as follows: growth of efflux-deficient E. coli DRC39 – strain DRC39, OD650, 24 h, E. coli filamentation inducers, primary screen (AID 1178).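 Further: growth measured as culture turbidity by optical density at 650 nm.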 The note with it: E. coli DRC39 acrAB, higher = more signal, called active from +8 up or from −8 down.
A short description of test [8]: growth of efflux-deficient E. coli DRC39 – strain DRC39, OD650, 48 h, E. coli filamentation inducers, primary screen (AID 1179).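 Further: screen aims at cell division blockers that make cells filament.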 The note with it: E. coli DRC39 delta-acrAB growth, higher = more signal, called active from +8 up or from −8 down.
Test [9] is described as follows: viability profiling in RPMI8226 myeloma cells – cell-based, resazurin fluorescence, basal, 24 h, PK04 Diversity Set, profiling panel (AID 1180).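 Further: RPMI8826 multiple myeloma cell line at 5000 cells per well.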 Particulars: higher = more signal.
Test [10] concerns the target E3 ubiquitin-protein ligase XIAP (Homo sapiens) (UniProt P98170). Put plainly: small molecules binding XIAP protein – biophysical, small-molecule microarray, fluorescence 635 nm, primary screen (AID 1181).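 Further: score merges 667 nm emission and signal to noise over triplicate slides.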 Particulars: higher = more signal.
For test [11], the system named is XIP peptide (Xip251-270) binding. Put plainly: XIP fragment 251-270 binding compounds – biochemical, small-molecule microarray, fluorescence 635/667 nm, 0.1 µg/mL protein, primary screen (AID 1182). The note with it: fluorescent protein binding, 635 nm, higher = more signal, called active from +8 up or from −8 down.
Test [12] concerns XIP peptide (Xip251-270). Put plainly: compounds binding XIP fragment 251-270 – biochemical, small-molecule microarray, fluorescence 635/667 nm, 0.5 µg/mL protein, primary screen (AID 1183). Particulars: fluorescence 635 nm, higher = more signal.
Test [13] is described as follows: blood-stage malaria parasite viability loss – strain 3D7, DAPI fluorescence, 100 nL, primary screen (AID 1184).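 Further: parasites grown inside human red blood cells in medium with human serum.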 Particulars: P. falciparum 3D7 growth, 3 d, higher = more signal.
For test [14], the target named is Homeobox protein Hox-A13 (Mus musculus) (UniProt Q62424). Put plainly: disruptors of Hoxa13 oligonucleotide interaction – biochemical, fluorescence polarization, labeled oligonucleotide, primary screen (AID 1185). Particulars: Hoxa13:DNA binding, 15 min, higher = more signal, called active from +8 up or from −8 down. Background: Polarisation of emitted light reports the rotation of a fluorescent probe.

Test [15] can be described thus: blockers of DNA damage checkpoint Chk1 activation – imaging, HeLa, hydroxyurea, phospho-Chk1 antibody, percent positive cells, primary screen (AID 1186). The note with it: hydroxyurea-induced phospho-Chk1 immunofluorescence imaging, higher = more signal.
Test [16] in a line: blockers of DNA damage checkpoint Chk1 activation – imaging, HeLa, hydroxyurea, phospho-Chk1 nuclear intensity, primary screen (AID 1187). Particulars: hydroxyurea-induced phospho-Chk1 immunofluorescence imaging, higher = more signal.

Calls of active or inactive are those of the source. Unless noted, how the calls were made is not given here.

Chain of E3 ubiquitin-protein ligase XIAP (Homo sapiens) (P98170 whole entry, looked up, the tested form may be a part): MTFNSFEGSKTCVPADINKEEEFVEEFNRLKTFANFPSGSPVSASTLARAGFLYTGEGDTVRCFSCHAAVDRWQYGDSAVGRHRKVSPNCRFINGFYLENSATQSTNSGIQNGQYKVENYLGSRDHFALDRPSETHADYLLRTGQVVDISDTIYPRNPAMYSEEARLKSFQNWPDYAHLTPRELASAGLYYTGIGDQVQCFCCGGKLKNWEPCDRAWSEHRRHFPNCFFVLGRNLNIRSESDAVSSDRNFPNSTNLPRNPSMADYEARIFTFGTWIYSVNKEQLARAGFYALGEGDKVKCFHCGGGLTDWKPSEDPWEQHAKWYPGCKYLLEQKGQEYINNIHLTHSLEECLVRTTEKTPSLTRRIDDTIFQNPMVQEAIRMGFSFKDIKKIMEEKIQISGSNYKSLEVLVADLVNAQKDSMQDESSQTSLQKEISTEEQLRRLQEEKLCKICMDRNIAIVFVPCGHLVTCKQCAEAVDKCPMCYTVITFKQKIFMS
Chain of Homeobox protein Hox-A13 (Mus musculus) (Q62424 whole entry, looked up): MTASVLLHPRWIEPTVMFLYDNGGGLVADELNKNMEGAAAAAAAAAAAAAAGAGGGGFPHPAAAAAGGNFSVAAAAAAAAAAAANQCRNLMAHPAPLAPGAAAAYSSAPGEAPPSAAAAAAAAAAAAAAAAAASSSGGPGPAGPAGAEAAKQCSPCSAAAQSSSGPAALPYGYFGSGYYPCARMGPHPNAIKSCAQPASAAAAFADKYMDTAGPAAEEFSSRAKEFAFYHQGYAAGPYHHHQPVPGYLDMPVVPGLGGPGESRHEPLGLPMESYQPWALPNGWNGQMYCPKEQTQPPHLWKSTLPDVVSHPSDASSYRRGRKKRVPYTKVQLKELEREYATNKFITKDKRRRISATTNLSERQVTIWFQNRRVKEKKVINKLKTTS
Chain of Dihydroorotate dehydrogenase (quinone), mitochondrial (Plasmodium falciparum (isolate 3D7)) (Q08210 whole entry, looked up): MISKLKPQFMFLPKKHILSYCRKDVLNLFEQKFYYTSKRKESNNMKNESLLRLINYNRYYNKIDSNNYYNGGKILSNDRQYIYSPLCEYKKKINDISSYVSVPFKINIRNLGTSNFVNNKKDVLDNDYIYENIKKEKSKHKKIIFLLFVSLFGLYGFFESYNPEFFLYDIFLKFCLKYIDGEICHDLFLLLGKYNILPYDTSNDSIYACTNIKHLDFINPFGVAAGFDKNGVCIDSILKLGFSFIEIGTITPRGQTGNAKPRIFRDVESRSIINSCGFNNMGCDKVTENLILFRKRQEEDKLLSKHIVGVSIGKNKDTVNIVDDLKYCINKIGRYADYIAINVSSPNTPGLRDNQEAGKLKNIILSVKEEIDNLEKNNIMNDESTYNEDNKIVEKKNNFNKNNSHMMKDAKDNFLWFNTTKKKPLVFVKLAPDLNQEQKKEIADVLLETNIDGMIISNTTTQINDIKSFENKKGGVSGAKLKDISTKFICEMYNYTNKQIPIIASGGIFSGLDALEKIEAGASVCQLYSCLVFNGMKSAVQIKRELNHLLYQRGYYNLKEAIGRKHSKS

On to `CCOC(=O)C[C@H]1[C@H](OC(=O)c2ccccc2-c2ccccc2)[C@@H](NC(=O)CC(C)C)c2cc(OCCCO)ccc2N1C(=O)c1ccc2ccccc2n1`, for which the z-score in test [1] was -0.208; in test [2], 0.706 (inactive); in test [3], 0.0612 (inactive); in test [5], -0.483 (inactive); in test [6], -0.078 (inactive); in [7] it was -0.418 (inactive). For the same molecule, the z-score in [8] was -0.0818 (inactive); in test [9] it was -0.0139; in [13] it was 1.65; in [14] it was -3.94 (inactive); in [15], 0.222 (inactive); in test [16], -0.537 (inactive). Further, the composite z-score in test [4] is -0.112 (inactive); in [10] it was 0.0993; in test [11], 2.34 (inactive); in [12] it was 0.0366.

As for `CC(C)C(=C=CC[C@H](O)c1ccc(OCCO)cc1)C[C@H](O)c1cc(Cl)cc(Cl)c1O`, the z-score was 0.918 in test [1]; -5.12 (inactive) in test [2]; -1.31 (inactive) in test [3]; -0.21 (inactive) in test [5]; -0.2 (inactive) in test [6]; 1.14 (inactive) in test [7]. Also, the z-score is 0.476 (inactive) in [8]; -0.576 in [9]; -2.74 in [13]; -1.35 (inactive) in test [14]; -0.289 (inactive) in test [15]; 0.18 (inactive) in test [16]. Besides, the composite z-score in [4] is -2.84 (inactive); in test [10], 0.0338; in test [11] it was 0.263 (inactive); in test [12], 0.746.

With `CC(C)(C)OC(=O)CC[C@]1(C(=O)O)N=C(c2ccc(OCCCO)cc2)O[C@H]1c1ccccc1`, the z-score in test [1] is 1.29; in test [2] it was -0.739 (inactive); in test [3], 0.904 (inactive); in test [5], -0.76 (inactive); in test [6] it was -0.279 (inactive); in test [7], 0.419 (inactive). Besides, the z-score in test [8] was 1.3 (inactive); in test [9], 1.65; in [13], -1.62; in [14] it was -3.48 (inactive); in test [15], -0.388 (inactive); in test [16], -0.243 (inactive). The composite z-score is -14.3 (active) in test [4], -0.0594 in [10], -0.0164 (inactive) in test [11] and 0.543 in [12].

For `CC(C)(C)OC(=O)CC[C@]1(C(=O)N2CCOCC2)N=C(c2ccc(OCCCO)cc2)O[C@H]1c1ccccc1`, the z-score in [1] was -0.149; in [2], -0.243 (inactive); in test [3] it was -1.56 (inactive); in test [5] it was -0.537 (inactive); in test [6] it was -0.294 (inactive); in [7], 0.301 (inactive). Also, the z-score in test [8] is 0.553 (inactive); in test [9] it was 0.48; in test [13], -0.29; in [14], -5.96 (inactive); in [15], -0.443 (inactive); in [16], -0.494 (inactive). Moreover, the composite z-score in test [4] is -0.127 (inactive); in test [10], 0.0003; in test [11], -0.0263 (inactive); in [12] it was 0.689.

On to `COc1ccc([Si](C)(C)[C@H]2[C@H](CC(=O)N3Cc4ccccc4C[C@H]3CO)O[C@@]3(C(=O)N(Cc4cccc(N5CCCCC5=O)c4)c4ccccc43)[C@@H]2C)cc1`, for which the z-score was -0.376 in [1]; -0.704 (inactive) in test [2]; -2.39 (inactive) in test [3]; 1.42 (inactive) in test [5]; 0.662 (inactive) in [6]; -0.235 (inactive) in test [7]. In addition, the z-score in test [8] was -0.435 (inactive); in [9], -1.74; in test [13], -1.62; in test [14], -3.09 (inactive); in test [15], -0.507 (inactive); in [16], -0.35 (inactive). For the same molecule, the composite z-score in test [4] is -0.614 (inactive); in test [10], 0.208; in test [11] it was 0.573 (inactive); in [12], 0.743.

Regarding `COC(=O)Cn1c(C(=O)N2CCCC2)cc2c1C[C@H]1CN(C(=O)c3ccccc3)[C@@](Cc3ccc(F)cc3)(C(=O)OC)[C@@H]21`, the z-score in test [1] is 0.716; in test [2], 0.702 (inactive); in test [3], -1.35 (inactive); in test [5], 0.756 (inactive); in [6] it was -1.54 (inactive); in [7], -0.132 (inactive). The z-score in test [8] was -0.181 (inactive); in test [9], 0.303; in test [13] it was 0.554; in test [14], -5.15 (inactive); in [15], -1.49 (inactive); in test [16], -1.37 (inactive). In addition, the composite z-score in test [4] was -0.653 (inactive); in test [10], 0.303; in test [11], 0.243 (inactive); in test [12], 0.513.

`COCCOC(=O)N1C(=O)[C@@]2(c3cc(C#CC4(O)CCCCCC4)ccc31)[C@H](C(N)=O)[C@H]1C(=O)O[C@H](c3ccccc3)[C@H](c3ccccc3)N1[C@@H]2c1ccccc1OCCO`: the z-score was -1.85 in test [1]; 0.707 (inactive) in test [2]; -7.01 (inactive) in [3]; 1.68 (inactive) in test [5]; 2.26 (inactive) in test [6]; -0.735 (inactive) in test [7]. In addition, the z-score in test [8] was -0.719 (inactive); in test [9], -6.48; in test [13], -2.19; in test [14] it was -1.56 (inactive); in [15], 0.276 (inactive); in test [16], 0.217 (inactive). The composite z-score in [4] was 1.34 (inactive); in [10], -0.229; in [11] it was -0.0203 (inactive); in test [12], 0.792.

The record behind these values is PubChem BioAssay.
